Data reported in PubChem BioAssay AID589 (National Center for Advancing Translational Sciences (NCATS), 2007).
Out of some 59,000 compounds screened, about 6,200 (11%) were called active. Another 9% or so got no clear call; they are omitted. Cut-off read from the data, not from the text of the source: active = max dye-equivalent concentration above about 10 nM; inconclusive = mostly about 1.1 nM to 9.6 nM; inactive = weaker than that. The sample as a whole holds a higher share of actives than the screen did.

assay: qHTS Assay for Spectroscopic Profiling in 4-MU Spectral Region; conditions: compound autofluorescence, 340/450 nm, 4-MU equivalents; stronger effect = higher value
In short: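 Intrinsic fluorescence at 340/450 nm (ex/em) was read after 15 min at room temperature in pH 8.0, 100 mM Tris. Each compound concentration expressed as 4-MU-equivalent concentration from a six-point 4-MU standard series on each plate.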

Compound	max dye-equivalent concentration
O=C(Nc1ccncc1)c1c(F)cccc1F	inactive
CCOC(=O)N1CCC(NC(=O)C(C)n2c3ccccc3c3cnn(C)c(=O)c32)CC1 (stereo unspecified)	inactive
COC(=O)CCNc1ccc2c(c1)OCCO2	inactive
COCCn1c(=O)c(CCc2ccccc2)nc2cnc(N3CCNCC3)nc21	56 nM (active)
O=C(c1ccncc1)N1CCC2(CCCN(C(c3ccccc3)c3ccccc3)C2)CC1	inactive
CCOC(=O)c1sc(NC(=O)c2cc(S(=O)(=O)N3CCOCC3)ccc2C)nc1C	inactive
Nc1nc2n(n1)C(c1ccco1)CC(c1ccc(Cl)c(Cl)c1)N2 (stereo unspecified)	inactive
CCNc1ncc2ncc(=O)n(Cc3cccc(OC)c3)c2n1	14 nM (active)
CCCCC(=O)Nc1ccc2c(c1)OCCO2	inactive
O=c1[nH]c(-c2cccs2)nc2ccccc12	inactive
N#CCCN(CCC#N)c1nnc(-c2ccccc2)s1	inactive
COc1ccc(CCN(C)CCN2C(=O)c3ccccc3C2=O)cc1OC	inactive
COC(=O)NC1(C(F)(F)F)NC(=O)N(C2CCCCC2)C1=O (stereo unspecified)	inactive
CCOC(=O)C1CCCN(C(=O)c2cncc(Br)c2)C1 (stereo unspecified)	inactive
Cc1cccc(CNc2cc(-c3ccccc3Cl)ncn2)c1	inactive
O=C(O)C1CC(=O)N(Cc2cccnc2)C1 (stereo unspecified)	inactive
Cc1nc(-c2ccc(NC(=O)c3cccs3)cc2)cs1	220 nM (active)
O=CN1CCN(C2CC(=O)N(c3ccc4c(c3)OCO4)C2=O)CC1 (stereo unspecified)	inactive
O=C(Nc1cccc(-c2nnc(-c3ccccc3)o2)c1)C1CCCO1 (stereo unspecified)	inactive
Cc1cc(C)c2nc(SCCC#N)nc(C)c2c1	inactive
CC(=O)Nc1ccc(S(=O)(=O)Nc2cccc(NC(=O)C(C)(C)C)c2)cc1	inactive
O=C(O)[C@@H]1[C@@H](C(=O)O)[C@]23C[C@@]2(C(=O)O)[C@]2(C(=O)O)CCC3=C3CCCC312	inactive
CCC(Oc1ccccc1)C(=O)NCc1cccnc1 (stereo unspecified)	inactive

Compound	max dye-equivalent concentration
O=C(OC1CCOC1=O)c1ccc(-c2nc3ccccc3s2)s1 (stereo unspecified)	550 nM (active)
COCCOC(=O)C1=C(C)Nc2nc(C)nn2C1c1ccccc1 (stereo unspecified)	inactive
CCn1c(Cc2ccccc2)nnc1SCc1nc2ccccc2c(=O)[nH]1	inactive
CC(=O)OCc1cc2cc(C)ccc2[nH]c1=O	inactive
COc1ccccc1N(CC(=O)N1CCCCC1)S(=O)(=O)c1ccccc1	inactive
COc1ccccc1-c1nc(NCc2cccs2)c2ccccc2n1	inactive
O=C(c1cc(C(F)(F)F)cc(C(F)(F)F)c1)N1CCC2(CCCN(Cc3ccncc3)C2)CC1	inactive
COc1cc2cc(CN(CCN3CCCC3)C(=O)Nc3ccccc3Cl)c(=O)[nH]c2cc1OC	250 nM (active)
Fc1ccc(-c2nnc(CSc3nnc(-c4ccc5c(c4)OCO5)o3)o2)cc1	inactive
CC(=O)c1cnc(Nc2nc(C)c3cc(C)ccc3n2)nc1C	inactive
CC(C)(C)NCC[C@@H](O)c1cc(C(F)(F)F)nc2c(C(F)(F)F)cccc12	inactive
O=C(NCc1cn2ccsc2n1)Nc1cccc(Cl)c1	inactive
O=c1[nH]c(CSc2ncc(-c3ccc(F)cc3)n2Cc2ccco2)nc2ccccc12	inactive
CCN(c1ccccc1)S(=O)(=O)c1cccc(C(=O)O)c1	inactive
CCn1c(SCC(=O)c2ccc(Cl)s2)nnc1-c1cccs1	inactive
CCCN(CCC)CCNC(=O)c1cc2c(C)nc3ccccc3c2o1	17 nM (active)
CCCCOc1ccccc1/C=c1/sc2nc(-c3oc4ccccc4c3C)nn2c1=O	inactive
O=c1[nH]c(=O)c2nc3ccccc3nc2[nH]1	210 nM (active)
Cc1cccc(Cn2c(SCCO)nc3c2c(=O)n(C)c(=O)n3C)c1	inactive
COc1ccc(C(CNC(=O)c2cccnc2SC)N2CCOCC2)cc1 (stereo unspecified)	inactive
c1ccc(-n2ncc3c(N4CCCC4)ncnc32)cc1	inactive
COC(=O)c1ccc2c(c1)S(=O)(=O)NC(=NCCCN1CCOCC1)S2	inactive
Cc1cc(C)c2cc(CN(Cc3cccs3)Cc3nnnn3CC3CCCO3)c(=O)[nH]c2c1 (stereo unspecified)	inactive

Compound	max dye-equivalent concentration
CCN(CC(=O)NCc1cccs1)c1nnnn1-c1ccccc1	inactive
COCCNc1cc(-c2c(C)noc2C)ncn1	11 nM (active)
COc1ccc2oc(=O)c(C(=O)N3CCCc4ccccc43)cc2c1	inactive
O=C(c1ccco1)N1CCC2(CC1)CN(c1ncccn1)C2	inactive
O=C1NC(c2cc3c(cc2Cl)OCO3)Oc2ccccc21 (stereo unspecified)	inactive
COc1cc(C2C3C(=O)N(c4ccccc4)C(=O)C3ON2c2ccccc2)ccc1O (stereo unspecified)	inactive
Cc1nc2cnc(Nc3ccccc3)nc2n(C[C@H]2CCCO2)c1=O	inactive
CCNc1ncc2ncc(=O)n(CCc3ccccc3)c2n1	75 nM (active)
COc1ccccc1CCn1c(=O)c(-c2cn(C)c3ccccc23)nc2cncnc21	inactive
Cn1c(COc2ccc(Cl)cc2)nc2ccccc2c1=O	inactive
Cc1nnc(SCC(N)=O)n1CC1CCCO1 (stereo unspecified)	inactive
CCN(CC)S(=O)(=O)c1cc(C(=O)Nc2ccccn2)ccc1C	inactive
COc1cccc(NC(=O)CN(C)S(=O)(=O)c2ccc(C)cc2)c1	inactive
COc1ccc(N2CCN(C(=O)CSc3ncnc4c3cnn4-c3ccc(OC)cc3)CC2)cc1	inactive
Cc1ccc(C(=O)COc2cccc(NC(=O)c3ccco3)c2)cc1	inactive
O=C1CC(Cc2ccccc2)C(=O)N1c1ccc(Cl)cn1 (stereo unspecified)	inactive
CN1CCCC(OC(=O)COc2ccc(Br)cc2)C1 (stereo unspecified)	inactive
Cc1nc2nc(CSc3nc4ccccc4s3)cc(=O)n2[nH]1	inactive
CCOc1cccc(NC(=O)C2CCCN(S(=O)(=O)c3ccc(OC)cc3)C2)c1 (stereo unspecified)	inactive
CCOC(=O)N1CC=C2C(C#N)=C(N)C(C#N)(C#N)[C@H](c3cccs3)[C@H]2C1	27 nM (active)
CCN(CCCCOC(=O)c1ccc(OC)c(OC)c1)C(C)Cc1ccc(OC)cc1 (stereo unspecified)	inactive
C=CCn1c(C)cc(C(=O)CN2C(=O)c3ccccc3C2=O)c1C	inactive
CC(=O)Cc1nsc(NC(=O)c2ccc(COc3ccc(C)cc3)o2)n1	inactive

Compound	max dye-equivalent concentration
O=C(Cn1cc(C(=O)c2cccs2)c2ccccc21)NCc1cccs1	29 nM (active)
C[C@H](NC(=O)OC(C)(C)C)c1nnc(SCC(=O)Nc2ccc(Br)cc2)o1	inactive
CN(C(=O)c1ccno1)c1nnc(-c2cccnc2)s1	inactive
Cc1ccccc1-n1c(SCC(=O)NCc2cccs2)nnc1-c1ccncc1	inactive
O=C(NCc1ccccn1)c1cc2ccccc2oc1=O	22 nM (active)
COCc1nc2ccccc2n1Cc1ccccc1Br	inactive
COC(=O)C1=C(N)Oc2cc(C)oc(=O)c2C1c1cccnc1 (stereo unspecified)	inactive
CC1(CCC(=O)OC2CCCCC2)OCCO1	inactive
CC1(N2CCOCC2)CC2(O)C(=[N+]1[O-])CCc1nonc12 (stereo unspecified)	inactive
COc1ccc(C(=O)Nc2ccc(S(=O)(=O)Nc3onc(C)c3C)cc2)cc1OC	inactive
O=C(c1ccco1)N1CCN(CC(=O)N(C2CCCCC2)C2CCS(=O)(=O)C2)CC1 (stereo unspecified)	inactive
CCOC(=O)N1CCN(C(=O)C2CCN(c3ncnc4c3sc3cccc(F)c34)CC2)CC1	18 nM (active)
COCCNC(=O)CN(C(=O)CCC(=O)Nc1cc(C)on1)c1ccc(C)cc1C	inactive
Cc1c(C(=O)N2CCOCC2)[nH]c2ccc(OCc3ccccc3)cc12	inactive
O=C1NC(=O)[C@@](Cc2ccccc2)(c2cccnc2)N1	inactive
CCCCCCC(=O)N(O)C1CC(=O)N(c2ccccc2)C1=O (stereo unspecified)	inactive
C[C@@H]1CC[C@H]2[C@H](C)[C@H]3[C@H](C[C@H]4[C@@H]5CC=C6C[C@@H](O)CC[C@@]6(C)[C@@H]5C[C@@H](O)[C@]34C)N2C1	inactive
CCSc1nc2c(c(=O)[nH]1)C(c1cccnc1)C(C(=O)OC(C)C)=C(C)N2 (stereo unspecified)	10 nM (active)
COCCn1c(=O)c(-c2cc(F)cc(F)c2)nc2cnc(N3CCNCC3)nc21	350 nM (active)
c1ccc2[nH]c(NCCN3CCOCC3)nc2c1	inactive
Cc1ccc(C)c(N(CC(=O)NCc2ccco2)C(=O)CCC(=O)Nc2ccccn2)c1	inactive
O=C(CSc1nnc(-c2ccccn2)n1-c1ccccc1)Nc1ccc2c(c1)OCO2	inactive
CN(CCc1ccccn1)S(=O)(=O)c1ccc2c3c(cccc13)C(=O)N2	790 nM (active)

Compound	max dye-equivalent concentration
O=C(C1CCC(C(=O)N2CCCC2)CC1)N1CCCC1 (stereo unspecified)	inactive
O=C(O)c1cccc(S(=O)(=O)NCCO)c1	inactive
O=C(NCCCN1CCN(c2ccccc2F)CC1)C1CCC(=O)N1C1CCCCC1 (stereo unspecified)	inactive
C=CCOc1ccc(/C=N/n2cncn2)cc1OC	inactive
COc1ccccc1Cc1nc(-c2ccc(C)cc2)no1	16 nM (active)
CN(C)/C=C/c1c(C#N)c(=O)ncn1Cc1ccccc1	inactive
O=C(Oc1cccnc1)c1cc2ccccc2oc1=O	82 nM (active)
Cc1cc(C)nc(-n2nc(C)cc2NC(=O)c2ccc(Br)o2)n1	inactive
Cc1ccc(C(c2nnnn2C(C)(C)C)N2CCc3ccccc3C2)cc1 (stereo unspecified)	inactive
CCn1c(=N)n(CC(=O)c2cccc(OC)c2)c2ccccc21	inactive
Cn1cccc1C(=O)NC(=O)COC(=O)Cc1coc2ccc3ccccc3c12	30 nM (active)
CCC(C)(C)n1nnnc1C(c1cccs1)N1CCN(Cc2ccccc2)CC1 (stereo unspecified)	inactive
COc1cc(NS(=O)(=O)c2ccc(NC(C)=O)cc2)cc(OC)c1	inactive
COc1ccc(C)cc1NC(=O)c1[nH]c(C)c(C(C)=O)c1C	inactive
COc1ccc(OC)c(-n2cc3c(=O)n(C)c(=O)n(C)c3c2)c1	inactive
CC(=O)N1CCC(C(=O)Nc2nc(-c3ccccc3)ns2)CC1	1800 nM (active)
C=CCNC(=O)CCCC(=O)NCC=C	inactive
O=C1c2cccnc2C(Nc2ccc(S(=O)(=O)N3CCCCCC3)cc2)N1Cc1ccccc1 (stereo unspecified)	inactive
Cc1ccc2c(c1)sc1ncc(NC(=O)c3ccccc3)c(=O)n12	55 nM (active)
